# Rows were chosen to be rich in hits. Some 3.2% of all compounds tested hit in one or more screens of this group.
# LmPK inh = qHTS Assay for Inhibitors of Leishmania Mexicana Pyruvate Kinase (LmPK); Potency, µM (doses to about 57.5 µM), most hits filed as inhibitors; Q27686; hit rate 0.37% among 290,000; purified LmPK, Kinase-Glo ATP luminescence, 1 h
# Target sequence (Q27686 whole entry, looked up): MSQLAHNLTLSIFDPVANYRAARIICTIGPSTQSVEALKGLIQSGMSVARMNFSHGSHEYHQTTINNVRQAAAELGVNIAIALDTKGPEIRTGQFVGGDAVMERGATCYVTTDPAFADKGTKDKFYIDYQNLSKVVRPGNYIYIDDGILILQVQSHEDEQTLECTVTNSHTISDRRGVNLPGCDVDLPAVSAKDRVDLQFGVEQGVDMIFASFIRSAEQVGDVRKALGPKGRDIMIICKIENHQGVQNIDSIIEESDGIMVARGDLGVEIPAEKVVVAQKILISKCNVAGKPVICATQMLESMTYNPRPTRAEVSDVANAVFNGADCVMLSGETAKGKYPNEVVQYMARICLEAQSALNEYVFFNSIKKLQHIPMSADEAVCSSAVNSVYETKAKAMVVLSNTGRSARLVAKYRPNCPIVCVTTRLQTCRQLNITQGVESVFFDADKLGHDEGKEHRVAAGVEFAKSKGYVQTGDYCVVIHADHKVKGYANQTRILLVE
#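 Pyruvate kinase activity monitored as ATP production (luciferase luminescence). Conditions: 0.1 nM enzyme, 0.5 mM PEP, 0.1 mM ADP, 1 h, RT; normalized against uninhibited and no-enzyme wells.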
# AMA1 RON2 block = qHTS for Inhibitors of AMA1-RON; Towards Development of Antimalarial Drug Lead: Primary Screen; Plasmodium falciparum AMA1 (3D7) - RON2 peptide interaction; AlphaScreen AMA1-biotinylated RON2 peptide binding; Potency, µM (series often up to 58.2 µM), usual class: inhibitors; hit rate 0.2% among 360,000; AID 720542, 2013; further: nearly all actives have a fitted effect of over 45% in size
#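 AMA1 (3D7) with his tag at 25 nM final met compounds first, then biotinylated RON2 peptide at 25 nM; detection used donor plus acceptor beads, 10 µg/mL apiece, read by AlphaScreen after 30 min at room temperature.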
# RE007 growth inh = qHTS Assay for Inhibitors of the HIV-1 protein Vpr; S. pombe RE007 Vpr strain, BacTiter-Glo ATP luminescence, 24 h; hit rate 0.21% among 360,000; Potency, µM (series often up to 92.2 µM), actives largely listed as inhibitors; active means well fitted falling curve with a large enough effect; inconclusive means small, poorly fitted or top-dose-only effect; inactive means no such curve, though single readings can be large or run the other way; further: nearly all actives have a fitted effect of over 50% in size
#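 Fission yeast strain RE007, carrying one chromosomally integrated HIV-1 vpr copy, was seeded at OD 0.01 in PMG+AL medium with 23 nL pinned compound. After 24 h at 30 °C and 99% humidity, viability was read by BacTiter-Glo luminescence.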
# Sm TGR inh = qHTS Assay for the Inhibitors of Schistosoma Mansoni Peroxiredoxins; Schistosoma mansoni thioredoxin glutathione reductase (TGR), Q962Y6; hit rate 3% among 360,000; Potency, µM (highest dose often 114 µM), most hits filed as inhibitors; AID 485364, 2010; purified TGR, DTNB reduction, TNB absorbance 405 nm; further: nearly all actives have a fitted effect of over 60% in size
#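 First, TGR (20 nM dispensed) and NADPH were mixed with compound. Second, a 15 min room-temperature incubation followed. Third, further NADPH and then DTNB were added to start the reaction. Finally, TNB absorbance was monitored kinetically.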
# Tb PYK inh = qHTS of Trypanosoma Brucei Inhibitors | pyruvate kinase (Trypanosoma brucei), Q57TT1 | Potency, µM (highest dose often 76.8 µM), most hits filed as inhibitors | TbPYK enzyme, Kinase-Glo Plus ATP luminescence, 45 min | hit rate 0.12% among 410,000; further: nearly all actives have a fitted effect of over 50% in size
#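 TbPYK + substrate in 50 mM TEA pH 7.2, 100 mM KCl, 10 mM MgCl2, 0.05% BSA, 0.01% Tween-20; cpd pinned; ADP 130 uM final; 45 min RT; Kinase-Glo Plus 10 min; luminescence endpoint.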
# Hits are given with their value; – = inactive; ? = inconclusive; · = not tested or not shown; [ ] = another dose, or the depositor's remark. Unless noted, the call rests on the fitted dose curve; in most records, active means well fitted curve in the direction sought with a large enough effect; inconclusive means small, poorly fitted or top-dose-only effect, or another doubt; inactive means no such curve, though single readings can be large; an effect the other way counts as inactive or inconclusive.
SMILES,LmPK inh,AMA1 RON2 block,RE007 growth inh,Sm TGR inh,Tb PYK inh
O=C1CC(Nc2ccc(N3CCOCC3)cc2)C(=O)N1c1ccccc1 (centres undefined),–,–,–,35.5µM,–
CCn1cc(C(=O)O)c(=O)c2cnc(N3CCN(C(=S)NC(=O)c4ccc(Cl)cc4)CC3)nc21,14µM,–,–,–,–
O=C(CN1CCN(c2ccc(F)cc2)CC1)c1cccs1,–,–,–,14.1µM,–
Cc1ccc(-c2nc(CS(=O)CC(=O)N3CCN(c4ccccc4)CC3)c(C)o2)cc1 (centres undefined),–,–,–,–,–
O=C(O)C1C2C=CC(O2)C1C(=O)NCCCn1ccnc1 (centres undefined),–,·,·,50µM,·
CC(=O)NC(N(C#N)c1nc(Cl)nc(N(C)C)n1)C(Cl)(Cl)Cl (centres undefined),–,–,–,39.8µM,–
CC(C)N(CC(=O)Nc1ccc(Cl)cc1C(F)(F)F)C(=O)CCl,–,–,–,17.8µM,–
O=S(=O)(c1cccc(-c2n[nH]c(=S)n2C2CCCC2)c1)N1CCOCC1,–[11.5 µM],–,–,–,6.31µM
CC(=O)Nc1ccc(N2CCCC2)cc1,–,–,–,35µM,–
CCOc1cc(/C=C2\CCCC(C(=O)C(F)(F)F)=C2O)ccc1O,–,–,?,?,–
CCC(C)NC(=O)Cn1c(=O)n(Cc2ccc(C(=O)NCc3ccc(C)cc3)cc2)c(=O)c2ccccc21 (centres undefined),·,·,·,–,–
C/C=C(\C)C(=O)NCCN1C2=NC[C@H](C)N2C[C@@H]1Cc1ccc(OC)cc1,–,–,–,–,–
N#C/C(=C\c1ccc(N2CCOCC2)o1)c1ccccc1,–,–,?,1.12µM,–
Cc1ccc(CNC(=O)Cn2ccn(-c3ccc(F)cc3)c(=O)c2=O)cc1,·,·,·,–,–
Cc1ccc(-c2ccc(CCC(=O)O)n2-c2cccc(C)c2C)cc1,·,·,·,22µM,–
Cc1c(/C(O)=C2/C(=O)C(=O)N(CCN(C)C)C2c2ccc(C(C)C)cc2)cnn1-c1ccccc1 (centres undefined),–,–,–,–,–
CCOc1ccccc1NC(=O)c1nc(S(=O)(=O)Cc2ccccc2)ncc1Cl,–,–,–,3.5µM,–
CCN1C(C(=O)c2ccccc2)=C(OC(=O)C(C)C)c2ccccc2S1(=O)=O,·,·,·,–,–
O=C(c1ccc(S(=O)(=O)c2cccc(Cl)c2)c([N+](=O)[O-])c1)N1CCN(c2ccccn2)CC1,–,–,–,3.55µM,–
Cc1cc(C)cc(NC(=O)CSc2ccc(-c3ccco3)nn2)c1,–,–,–,22.4µM,–
CCCSc1nc(O)c(C(c2ccc(OC)c(O)c2)c2c(O)nc(SCCC)n(C)c2=O)c(=O)n1C,–,–,–,13µM,–
COc1cc(OC)c(C2CC(=O)N3CN(C)CSC3=C2C#N)cc1OC (centres undefined),?,–,–,?,?
CC1CCCCN1CC(=O)Nc1ccc(Oc2ccccc2)cc1 (centres undefined),–,–,–,–,–
CC(=O)c1cc2c(=O)c3cc(C)ccc3oc2nc1C,14µM,–,–,–,–
Cc1ccc(NC(=O)CSc2n[nH]c(-c3ccc(F)cc3)n2)cc1F,·,·,·,–,–
SMILES,LmPK inh,AMA1 RON2 block,RE007 growth inh,Sm TGR inh,Tb PYK inh
CC(C)(C)N1C(=O)c2ccc(C(=O)O)cc2C1=O,–,–,–,–,–
CCOc1ccc(S(=O)(=O)Nc2cccc(-c3ccc(OCC)nn3)c2)cc1,·,·,·,–,–
CC1(C)CC(N2CCN(CCO)CC2)=CC(=S)N1,–,–,–,39.8µM,–
CC(=O)Nc1ccc2c(c1)CCc1ccccc1-2,–,–,–,–,–
Cc1ccc(CN2CC[C@H]3C=CCc4cccc(c43)C2)cc1,·,–,–,–,–
COC(=O)c1ccc(NC(=O)N2CCc3c([nH]c4ccccc34)C2c2ccc(C)cc2)cc1 (centres undefined),·,·,·,–,–
CCc1cccc(N2C(=O)N(Cc3c(F)cccc3Cl)c3ccccc3S2(=O)=O)c1,·,·,·,–,–
